Test results taken from PubChem BioAssay (Tox21).
Where “and” joins values, the source holds several entries; their conditions need not be identical. Equal values may be shown once. Inconclusive results are not listed. Some compounds were tested as several samples or in several runs, with calls that do not always agree. Calls of active or inactive are those of the source. Unless noted, the call rests on the fitted dose curve; in most records, active means well fitted curve in the direction sought with a large enough effect in the repeat runs; inconclusive means weak or mixed curves; inactive means no such curve, though single readings can be large; an effect the other way counts as inactive or inconclusive.

What was measured:
[1] = qHTS assay to identify small molecule HDAC inhibitors (AID 1259364);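 further: wild-type HCT-116 cells with endogenous class I/II HDAC activity; top concentration of the series differs between compounds; nearly all actives have a fitted effect of over 45% in size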
Outline: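 Cells (HCT-116, wild type) are seeded at 1,500 per well, incubated overnight, treated with compound in DMSO for 2 hr, then developed with HDAC-Glo I/II reagent for 30 min at room temperature.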

[2] = qHTS assay to identify small molecule HDAC inhibitors - cell viability counter screen (AID 1259365); further: series mostly up to about 92 µM; nearly all actives have a fitted effect of over 50% in size
Outline: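 To flag cytotoxic hits, 1,500 wild-type HCT-116 cells per well, plated the day before, receive test compounds for 2hr at 37 C before CellTiter-Glo reagent and a luminescence read.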

[3] = qHTS assay to identify small molecule agonists of the sonic hedgehog signaling (Shh) pathway - cell viability counter screen (AID 1259366); further: nearly all actives have a fitted effect of over 50% in size
Outline: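 Fluorescence from CellTiter-Fluor reports live cells in this counter screen. NIH/3T3-derived Gli1-Luc reporter cells receive test compounds for 24hr at 37C; reagent goes in at 23hr.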

[4] = qHTS assay to identify small molecule antagonists of the sonic hedgehog signaling (Shh) pathway - cell viability counter screen (AID 1259367); further: nearly all actives have a fitted effect of over 55% in size
Outline: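 Fluorescence read-out (CellTiter-Fluor, 1 hr at 37C) taken after 23 hr compound treatment of 3T3 Gli1-Luc cells stimulated with conditioned medium. Cells were seeded at 2,000 per well and pre-incubated 4 hr.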

[5] = qHTS assay to identify small molecule agonists of the sonic hedgehog signaling (Shh) pathway (AID 1259368; calls by dose curve;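 further: NIH/3T3-derived 3T3Gli1-Luc cells carrying a stable Gli1-driven firefly luciferase reporter; series mostly up to about 92 µM; nearly all actives have a fitted effect of over 15% in size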)
Outline: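 Cells of a mouse NIH/3T3 clone stably expressing luciferase under the Gli1 transcriptional response element are exposed to test chemicals for 24 hr at 37 C. Pathway activation is detected as a rise in luminescence.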

[6] = qHTS assay to identify small molecule antagonists of the sonic hedgehog signaling (Shh) pathway (AID 1259369; calls by dose curve; further: nearly all actives have a fitted effect of over 45% in size; further: potency means the concentration at half of the fitted maximal effect)
Outline: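 Cells are plated and held 4hr at 37 C, compounds (DMSO) are pinned in, conditioned medium is added to stimulate the pathway, and after 24hr luciferase reagent is added for 30min before luminescence is read.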

[7] = qHTS assay to identify small molecule agonists of the estrogen receptor beta (ER-beta) signaling pathway - cell viability counter screen (AID 1259380); further: nearly all actives have a fitted effect of over 30% in size; further: potency means the concentration at half of the fitted maximal effect
Outline: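 Cytotoxicity is measured in parallel with the reporter screen: after 16 hr compound exposure at 37C and a 2 hr LiveBLAzer step, CellTiter-Glo is added to the same ER-beta-UAS-bla HEK293T wells and luminescence read after 30 min.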

[8] = target: Androgen receptor (Homo sapiens) (UniProt P10275); test: qHTS assay to identify small molecule agonists of the androgen receptor (AR) signaling pathway in the presence of an antagonist (AID 1259381; calls by dose curve; further: nearly all actives have a fitted effect of over 15% in size)
Outline: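 Agonist-mode confirmation screen: human MDA-kb2 cells stably expressing luciferase under an MMTV promoter bearing AR and GR response elements, co-treated with 3.0uM nilutamide (final). Luminescence measured after 16hr compound incubation.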

[9] = qHTS assay to identify small molecule antagonists of the estrogen receptor beta (ER-beta) signaling pathway - cell viability counter screen (AID 1259382); further: series mostly up to about 92 µM; nearly all actives have a fitted effect of over 55% in size
Outline: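 Cytotoxicity counter screen multiplexed with the beta-lactamase antagonist assay: GripTite HEK293T ER-beta-bla cells were treated 16 hr with test chemicals in the presence of 1nM 17-beta-estradiol, and viability was measured by CellTiter-Glo.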

[10] = target: Estrogen receptor (Homo sapiens) (UniProt P03372); test: qHTS assay to identify small molecule agonists of the estrogen receptor alpha (ER-alpha) signaling pathway in the presence of an antagonist (AID 1259383; calls by dose curve; further: top concentration of the series differs between compounds; nearly all actives have a fitted effect of over 15% in size)
Outline: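 Agonist-mode confirmation in the presence of the ER antagonist ICI-182,780 at 10.0nM final. Breast-derived VM7Luc4E2 reporter cells were exposed to compounds for 22hr, and ERE-driven luciferase was quantified by luminescence.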

[11] = qHTS assay to identify small molecule agonists or antagonists of the thyroid stimulating hormone receptor (TSHR) signaling pathway - wild type cell line counter screen (AID 1259384; calls by dose curve)
Outline: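 Wild-type Hek293 cells, 800/well, 18 h at 37C, then compound with Ro20-1724 for 30 min RT. cAMP by HTRF (cAMP-d2/anti-cAMP cryptate), 1 h RT, fluorescence read. 15 concentrations, triplicates.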

[12] = target: Thyrotropin receptor (Homo sapiens) (UniProt P16473); test: qHTS assay to identify small molecule antagonists of the thyroid stimulating hormone receptor (TSHR) signaling pathway (AID 1259385; calls by dose curve; further: nearly all actives have a fitted effect of over 20% in size)
Outline: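 TSHR-HEK293 cells (800/well) plated 18 h, then compounds with Ro20-1724 and TSH at 1.5 ng/mL final, 30 min at room temperature. cAMP quantified by HTRF (cAMP-d2/anti-cAMP-cryptate, 1 h); 15 concentrations in triplicate.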

[13] = qHTS assay to identify small molecule agonists of the estrogen receptor alpha (ER-alpha) signaling pathway in the presence of an antagonist - cell viability counter screen (AID 1259386);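 further: series mostly up to about 92 µM; cells exposed to compounds for 22 h at 37 °C before the viability read; nearly all actives have a fitted effect of over 30% in size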
Outline: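 Cytotoxicity was measured in parallel with the ERE-luciferase agonist screen, in the same wells. The cells were VM7Luc4E2, which endogenously express ER-alpha, and treatment was with compounds plus 10.0nM ICI-182,780 for 22hr.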

[14] = target: Progesterone receptor (Homo sapiens) (UniProt P06401); test: qHTS assay to identify small molecule agonists of the progesterone receptor (PR) signaling pathway (AID 1346784; calls by dose curve; further: nearly all actives have a fitted effect of over 30% in size)
Outline: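 Seed PR-UAS-bla HEK 293T cells (2% charcoal-stripped FBS), incubate 6 hr at 37C; add compounds in DMSO, 16 hr at 37C; add LiveBLAzer B/G substrate, 2 hr RT; read fluorescence intensity.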

[15] = target: Progesterone receptor (Homo sapiens) (UniProt P06401); test: qHTS assay to identify small molecule antagonists of the progesterone receptor (PR) signaling pathway (AID 1346795; active means well fitted inhibition curve with a large enough effect in the signal ratio in the repeat runs, not every such curve was filed as active; the % refers to the signal ratio; further: potency means the concentration at half of the fitted maximal effect)
Outline: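 Screening used a GripTite HEK293T line with PR-responsive UAS-beta-lactamase. Cells were challenged with compound in the presence of 1 nM R5020 final for 16 hr at 37C; B/G FRET substrate, 2 hr room temperature, fluorescence.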

[16] = qHTS assay to identify small molecule agonists of the androgen receptor (AR) signaling pathway in the presence of an antagonist - cell viability counter screen (AID 1259379);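 further: MDA-kb2 human breast cancer cells carrying an MMTV luciferase reporter; series mostly up to about 92 µM; nearly all actives have a fitted effect of over 25% in size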
Outline: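 Cytotoxicity is assessed by CellTiter-Fluor in MDA-kb2 cells carrying an MMTV-driven luciferase reporter. Cells receive 3.0uM nilutamide plus compounds at 15 concentrations and incubate 16 hr at 37C without CO2 before fluorescence reading.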

[17] = qHTS assay to identify small molecule antagonists of the progesterone receptor (PR) signaling pathway - cell viability counter screen (AID 1346798); further: series mostly up to about 92 µM; nearly all actives have a fitted effect of over 50% in size
Outline: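 Measures cytotoxicity in parallel with the PR antagonist reporter read: HEK293T PR-UAS-bla cells get compound and R5020 for 16 hr, and remaining viable cells are quantified by CellTiter-Glo luminescence.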

[18] = target: Estrogen receptor beta (Homo sapiens) (UniProt Q92731); test: qHTS assay to identify small molecule agonists of the estrogen receptor beta (ER-beta) signaling pathway (AID 1259377; active means well fitted activation curve with a large enough effect in the signal ratio in the repeat runs, not every such curve was filed as active; the % refers to the signal ratio; further: potency means the concentration at half of the fitted maximal effect)
Outline: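 Screening used GripTite ER-beta-UAS-bla cells held in 2% charcoal-stripped FBS medium. After overnight (16 hr) compound incubation at 37C, beta-lactamase activity was detected with a FRET substrate by fluorescence.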

[19] = target: Estrogen receptor beta (Homo sapiens) (UniProt Q92731); test: qHTS assay to identify small molecule antagonists of the estrogen receptor beta (ER-beta) signaling pathway (AID 1259378; active means well fitted inhibition curve with a large enough effect in the signal ratio in the repeat runs, not every such curve was filed as active; the % refers to the signal ratio)
Outline: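 ER-beta-UAS-bla HEK293T cells in 2% charcoal-stripped FBS medium treated with compound plus 1nM final 17-beta-estradiol for 16 hr at 37C. Beta-lactamase reporter read by FRET substrate fluorescence after 2 hours at room temperature.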

Measured: Potency

Progesterone receptor (Homo sapiens), sequence (P06401 whole entry, looked up): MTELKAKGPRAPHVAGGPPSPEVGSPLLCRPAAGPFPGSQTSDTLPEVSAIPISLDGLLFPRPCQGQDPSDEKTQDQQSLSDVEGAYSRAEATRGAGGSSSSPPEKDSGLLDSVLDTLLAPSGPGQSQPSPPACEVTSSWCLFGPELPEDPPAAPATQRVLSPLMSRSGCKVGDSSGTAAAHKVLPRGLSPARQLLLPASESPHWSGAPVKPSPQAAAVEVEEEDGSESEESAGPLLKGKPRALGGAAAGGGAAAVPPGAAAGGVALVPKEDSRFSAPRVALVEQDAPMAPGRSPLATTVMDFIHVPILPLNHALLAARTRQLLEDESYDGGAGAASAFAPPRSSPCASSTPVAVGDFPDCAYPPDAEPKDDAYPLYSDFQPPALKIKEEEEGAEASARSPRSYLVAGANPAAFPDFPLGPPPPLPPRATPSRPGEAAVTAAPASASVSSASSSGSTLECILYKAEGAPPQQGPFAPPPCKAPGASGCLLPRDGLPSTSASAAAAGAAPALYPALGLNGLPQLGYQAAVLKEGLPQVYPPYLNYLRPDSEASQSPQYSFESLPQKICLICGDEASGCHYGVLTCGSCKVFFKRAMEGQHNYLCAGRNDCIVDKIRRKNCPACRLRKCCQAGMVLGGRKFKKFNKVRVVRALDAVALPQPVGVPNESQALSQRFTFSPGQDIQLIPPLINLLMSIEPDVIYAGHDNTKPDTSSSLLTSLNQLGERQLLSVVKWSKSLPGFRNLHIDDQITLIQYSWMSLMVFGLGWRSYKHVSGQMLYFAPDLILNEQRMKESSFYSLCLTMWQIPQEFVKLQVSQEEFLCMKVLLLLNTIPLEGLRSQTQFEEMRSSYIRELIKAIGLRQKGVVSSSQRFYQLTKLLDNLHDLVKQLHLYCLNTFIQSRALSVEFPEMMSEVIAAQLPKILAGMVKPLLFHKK
Estrogen receptor beta (Homo sapiens), sequence (Q92731 whole entry, looked up): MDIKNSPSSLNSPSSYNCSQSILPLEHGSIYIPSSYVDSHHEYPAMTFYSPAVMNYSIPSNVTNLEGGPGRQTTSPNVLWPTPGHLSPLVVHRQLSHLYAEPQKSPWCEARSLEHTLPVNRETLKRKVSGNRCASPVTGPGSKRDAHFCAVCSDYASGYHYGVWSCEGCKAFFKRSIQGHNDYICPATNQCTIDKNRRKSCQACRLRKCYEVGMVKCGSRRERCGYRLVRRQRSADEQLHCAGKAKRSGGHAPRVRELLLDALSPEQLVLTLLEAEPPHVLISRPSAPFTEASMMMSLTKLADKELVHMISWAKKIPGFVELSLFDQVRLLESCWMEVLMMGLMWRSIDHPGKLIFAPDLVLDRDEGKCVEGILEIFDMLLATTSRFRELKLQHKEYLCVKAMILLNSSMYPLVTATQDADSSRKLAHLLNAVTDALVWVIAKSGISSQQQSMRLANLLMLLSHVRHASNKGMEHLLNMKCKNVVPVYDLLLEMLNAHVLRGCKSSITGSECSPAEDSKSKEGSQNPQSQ
Androgen receptor (Homo sapiens), sequence (P10275 whole entry, looked up): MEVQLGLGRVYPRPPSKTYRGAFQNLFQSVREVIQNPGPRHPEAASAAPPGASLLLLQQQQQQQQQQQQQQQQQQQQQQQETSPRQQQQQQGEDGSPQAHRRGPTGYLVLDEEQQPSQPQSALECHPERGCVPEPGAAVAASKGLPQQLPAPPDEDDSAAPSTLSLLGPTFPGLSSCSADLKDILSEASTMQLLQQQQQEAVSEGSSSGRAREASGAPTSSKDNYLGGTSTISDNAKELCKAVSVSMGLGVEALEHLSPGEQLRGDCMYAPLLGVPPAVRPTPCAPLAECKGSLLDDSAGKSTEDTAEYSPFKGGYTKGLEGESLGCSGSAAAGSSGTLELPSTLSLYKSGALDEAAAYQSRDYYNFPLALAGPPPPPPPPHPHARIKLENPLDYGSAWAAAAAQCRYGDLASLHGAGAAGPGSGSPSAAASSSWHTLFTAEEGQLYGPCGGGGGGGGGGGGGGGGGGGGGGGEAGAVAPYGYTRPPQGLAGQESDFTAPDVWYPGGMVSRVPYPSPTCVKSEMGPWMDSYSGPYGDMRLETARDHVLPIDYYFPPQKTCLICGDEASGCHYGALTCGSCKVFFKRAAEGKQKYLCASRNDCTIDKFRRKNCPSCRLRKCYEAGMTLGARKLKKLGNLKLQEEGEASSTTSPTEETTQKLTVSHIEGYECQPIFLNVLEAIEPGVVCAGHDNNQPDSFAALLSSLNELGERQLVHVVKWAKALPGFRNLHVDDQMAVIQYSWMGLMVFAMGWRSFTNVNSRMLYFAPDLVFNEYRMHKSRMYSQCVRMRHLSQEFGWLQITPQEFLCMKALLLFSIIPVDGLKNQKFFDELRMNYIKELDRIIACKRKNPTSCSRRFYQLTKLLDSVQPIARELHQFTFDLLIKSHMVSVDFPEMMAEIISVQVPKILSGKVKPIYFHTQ
Estrogen receptor (Homo sapiens), sequence (P03372 whole entry, looked up): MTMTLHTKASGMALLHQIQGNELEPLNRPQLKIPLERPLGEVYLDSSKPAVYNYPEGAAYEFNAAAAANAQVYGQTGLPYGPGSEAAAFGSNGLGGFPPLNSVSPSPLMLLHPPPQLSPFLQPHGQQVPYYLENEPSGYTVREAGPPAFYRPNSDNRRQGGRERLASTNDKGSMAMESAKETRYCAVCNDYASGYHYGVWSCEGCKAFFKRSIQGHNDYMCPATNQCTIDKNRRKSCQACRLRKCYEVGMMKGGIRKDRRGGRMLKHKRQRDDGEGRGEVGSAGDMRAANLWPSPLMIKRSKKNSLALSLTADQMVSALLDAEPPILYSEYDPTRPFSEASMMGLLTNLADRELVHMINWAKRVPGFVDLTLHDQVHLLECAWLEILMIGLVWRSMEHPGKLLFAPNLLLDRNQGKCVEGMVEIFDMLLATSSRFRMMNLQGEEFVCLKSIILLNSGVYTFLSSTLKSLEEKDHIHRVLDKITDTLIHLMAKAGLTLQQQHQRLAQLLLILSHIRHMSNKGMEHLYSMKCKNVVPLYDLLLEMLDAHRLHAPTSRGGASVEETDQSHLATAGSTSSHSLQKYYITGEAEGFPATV
Thyrotropin receptor (Homo sapiens), sequence (P16473 whole entry, looked up): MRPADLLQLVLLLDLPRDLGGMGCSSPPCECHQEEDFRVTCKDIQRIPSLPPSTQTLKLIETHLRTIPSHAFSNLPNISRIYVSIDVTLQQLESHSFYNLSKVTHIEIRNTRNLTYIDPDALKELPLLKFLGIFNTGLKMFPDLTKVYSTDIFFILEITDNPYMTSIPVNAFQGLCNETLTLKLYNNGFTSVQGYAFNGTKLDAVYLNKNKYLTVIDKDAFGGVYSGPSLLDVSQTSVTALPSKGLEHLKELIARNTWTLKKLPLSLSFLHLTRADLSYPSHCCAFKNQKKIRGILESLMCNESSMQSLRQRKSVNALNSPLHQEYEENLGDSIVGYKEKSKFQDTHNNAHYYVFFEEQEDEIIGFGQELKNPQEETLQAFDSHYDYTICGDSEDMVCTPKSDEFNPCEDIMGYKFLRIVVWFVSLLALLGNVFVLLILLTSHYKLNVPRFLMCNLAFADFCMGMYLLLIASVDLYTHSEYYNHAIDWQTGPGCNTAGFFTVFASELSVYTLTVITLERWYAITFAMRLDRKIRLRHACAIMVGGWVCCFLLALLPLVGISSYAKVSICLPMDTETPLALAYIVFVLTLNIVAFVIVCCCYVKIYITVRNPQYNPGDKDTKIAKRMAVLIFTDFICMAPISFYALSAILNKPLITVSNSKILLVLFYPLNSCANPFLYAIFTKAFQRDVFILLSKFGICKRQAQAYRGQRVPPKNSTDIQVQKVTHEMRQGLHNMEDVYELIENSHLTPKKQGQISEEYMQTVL

CCCC1COC(Cn2cncn2)(c2ccc(Cl)cc2Cl)O1 (stereo unspecified)
active: [6] 27.8 µM | [7] 61.1 µM | [15] 17.5 µM
not listed: [16] | [17] | [18] | [19]
inactive: all other assays above

Cn1cc(-c2ccccc2)c(=O)c(-c2cccc(C(F)(F)F)c2)c1
active: [7] 59.6 µM
not listed: [3] | [4] | [8] | [13] | [18] | [19]
inactive: all other assays above

COP(N)(=O)SC (stereo unspecified)
not listed: [2] | [8] | [17]
inactive: all other assays above

Oc1ccccc1Cl
not listed: [2] | [8] | [10] | [18] | [19]
inactive: all other assays above

CCOP(=S)(OCC)Oc1cnc2ccccc2n1
active: [6] 27.3 µM
not listed: [2] | [8] | [11] | [17]
inactive: all other assays above

c1ccc(OP(Oc2ccccc2)Oc2ccccc2)cc1
not listed: [2] | [8] | [11]
inactive: all other assays above

Cc1cccc([N+](=O)[O-])c1
not listed: [2] | [8] | [11] | [18] | [19]
inactive: all other assays above

CCCCN(CC)C(=O)SCCC
not listed: [2] | [11]
inactive: all other assays above

O=c1[nH]c2ccccc2c(=O)o1
not listed: [2] | [8] | [11] | [18] | [19]
inactive: all other assays above

CCCN(CCC)c1c([N+](=O)[O-])cc(C(F)(F)F)cc1[N+](=O)[O-]
not listed: [2] | [11] | [18] | [19]
inactive: all other assays above

O=[N+]([O-])c1ccc(Oc2ccc(Cl)cc2Cl)cc1
61.4 µM (active) and inactive: [18]
active: [15] 15.4 µM and 9.69 µM
not listed: [2] | [8] | [10] | [17]
inactive: all other assays above

COCCl
16 µM (active) and inactive: [6]
not listed: [2] | [10] | [11]
inactive: all other assays above

CCNc1nc(NC(C)(C)C)nc(SC)n1
active: [6] 1.7 µM and 6.11 µM | [15] 47.9 µM
not listed: [2] | [8] | [11] | [17]
inactive: all other assays above

O=Cc1cccc(Oc2ccccc2)c1
not listed: [2] | [8] | [17]
inactive: all other assays above

CNC(=O)Oc1ccccc1OC(C)C
not listed: [2] | [8]
inactive: all other assays above

[O-][Cl+2]([O-])O
not listed: [2] | [8] | [17]
inactive: all other assays above

BrCCBr
not listed: [2] | [8]
inactive: all other assays above

COC(=O)c1ccccc1N
not listed: [2] | [8] | [10]
inactive: all other assays above

CC(C)(Cl)Cl
not listed: [2] | [8] | [10] | [18] | [19]
inactive: all other assays above
